Results on 50 sequences are retold here after the supplement of paper PMC11417369.

Over roughly 25,000 sequences, “ln(normalized median fluorescence intensity)” has its median near 9.7; the highest 2% begin near 11. The full list was thinned out, with the highest values kept by preference.

This assay concerns PfAP2-HC AP2 domain (GST-tagged). Put plainly: gcPBM binding intensity (ln(normalized median fluorescence intensity)); higher = stronger DNA binding. Put shortly:
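Using an Agilent 4 × 180k array, primer-extended double-stranded 36-bp intergenic genomic probes and negative controls were exposed for 1 h to GST-fused P. falciparum DNA-binding domains expressed in E. coli. Binding was carried out in 1× PBS with 1% milk, 0.2 mg/ml BSA, 0.5% salmon testes DNA and 0.03% Triton X-100, and protein was detected with Alexa488 anti-GST antibody and a 488 nm scan. Binding intensity is the highest Masliner-normalised natural-log median intensity across replicate spots of either probe orientation.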
For “AAAGGATATGGACACACACACACATATATATATATA [CACACA_site8686]”, the “gcPBM binding intensity (ln)” value amounted to 10.6.

Turning to “AAAAAAAAAAAAAACACACACAACACCCATACCTTA [CACACA_site3621]”, the “gcPBM binding intensity (ln)” value turned out to be 11.2. With “TTTTTTTTTTTGGTTACACACATTTGTATATTCTCA [CACACA_site134]” the figure was 9.89; with “TATATATATATAATATGTACATATATATATTCTTAA [XGTACX_site6154]”, 9.49; with “CATACACAGAAACACACACACATATATACATATATA [CACACA_site1094]”, 10.4. For the sequence “CAATTTATAAAGAAAACACACATATACCTATATACA [CACACA_site6710]”, the “gcPBM binding intensity (ln)” value turned out to be 9.85.

Regarding “TTTTATTTCAATCCACAAGGGATAAAATAAAGTTTT [CACACA_negctrl_site699]”, the “gcPBM binding intensity (ln)” value is 9.3. With “ATTTTTTCTTTTCGATGTACCCTTCTTATTCTTTAT [XGTACX_site3782]” the figure was 10.1; with “TAAATCCGCACGCACACACACATATTAATAAAAAAA [CACACA_site7800]”, 10.5; with “ATATATAGGTTCCCTTTTCTTTTTTTTTTTTTTTTT [CACACA_negctrl_site1159]”, 9.39.

In the case of “AAAAAAAACGAACACACACACATACAAAATCTATAT [CACACA_site6795]”, the “gcPBM binding intensity (ln)” value was 11.1. Next, “AGAAAAGAGAAATGGGCACACACACCCATATTATAT [CACACA_site8433]”: 10.1; “AAAATTTAAAGCATGACACACAATTATATTATGTGC [CACACA_site3435]”: 9.76; “ACCATACATACATACACACACACACGCATATTTATA [CACACA_site7386]”: 11.2. With “TATATTTTTATAATAACACACGATATATGTTTAGGA [CACACA_site1283]” the figure was 9.63; with “TAAAGAAAAAGAGAATGTACATGAGAAAAGTATACT [XGTACX_site7472]”, 9.79.

Consider “GTATCAAAAGAATACACACACACATACAGATATATA [CACACA_site5975]”, for which the “gcPBM binding intensity (ln)” value came out at 11.2. With “AAAAATAAAGGGTGTGCACACAAAAATATATATATA [CACACA_site1727]” the figure was 11; with “CGCGCACCCAGACACACACACACACCCATATATATA [CACACA_site2203]”, 10.6. Next, “AATATAAATAAACACACACACATATATATATATATT [CACACA_site2906]”: 11; “AGCAGACACCAACACACACACATATATATATATATA [CACACA_site337]”: 10.5. As for “AAGTAAAAAAATAGCACACACACAAAAACACCCACA [CACACA_site1291]”, the “gcPBM binding intensity (ln)” value was 10.8. With “TATATTCTTTTAAACAGTACACACACACATATATAT [XGTACX_site1701]” the figure was 11.1; with “TATACTCATGGACACACACACATACACAGACATACA [CACACA_site5024]”, 10.4. Next, “ATTCATTCATATGTTACACACACACGCCCACATAAA [CACACA_site7513]”: 10.6; “ATATAATGACAAGTATAAGTATCACAAAGAAATAAA [CACACA_negctrl_site1403]”: 9.79. As to “AAAAAAAAAAAAAAAACACACATATCTGTATTTATA [CACACA_site5760]”, the “gcPBM binding intensity (ln)” value was found to be 9.75. Next, “TGTATTAATAAAAATACACACATCATATTATATAAA [CACACA_site3534]”: 9.73; “GTTTGATTAAACTTGACACACATATATATAAATATA [CACACA_site1784]”: 9.65. Next, “TATATACACAGACACACACACACATACACGCACATA [CACACA_site6909]”: 10.5. Next, “ATAAATAAAAACACAAAACAAAACAAAACAAAACAA [CACACA_negctrl_site1257]”: 9.61; “TCAATAATAAAAAACACACACAAAAAAAAATAATTA [CACACA_site2798]”: 10.2. With “TTTCATTTTTTTACATGTACGCAAAAGTGTGTAGTT [XGTACX_site6582]”, the “gcPBM binding intensity (ln)” value worked out at 9.78. With “AAGACACAAAAACACACACACATACATACATACATA [CACACA_site454]” the figure was 10.3; with “ATAAAATGCGCAAACACACACAAAAAAAAGATATAT [CACACA_site6875]”, 10.2.

On to “TATTCCCCCAAACACACACACACACCCACATACCAC [CACACA_site2304]”, for which the “gcPBM binding intensity (ln)” value is 10.7. Next, AATATTGTTCACAAGGTGCTTTTTATTCATACTAAT: 9.8; “ATATAAGAAATAAAGAAAAATGTGTTTTTTTTTTTT [XGTACX_negctrl_site396]”: 9.6; “TACATATACAGACACACACACACACCCCCACAAAAA [CACACA_site495]”: 10.8. Next, “AAAAAAAAAAAAAACACACACACATAGACCTCCAAT [CACACA_site3563]”: 11.3; “AAAAAAAAAAAACACACACACACACTAATATATAAA [CACACA_site8302]”: 10.9; “CATATACACCAACACACACACACACCCACAAAAAAA [CACACA_site496]”: 11.3. Next, “TGAACACAGACAAATACACACAAAAAAAATAAATAA [CACACA_site4298]”: 10. On to “TTAAAGCACCCATGCACACACACAAAGGAAAAGAAA [CACACA_site233]”, for which the “gcPBM binding intensity (ln)” value came out at 10.2. Next, “ATAAAATTTATATAAGCACACAAATATATATTTATA [CACACA_site9083]”: 9.7.

With “AACACCCACAGACACACACACAAAAATGATTAAAAA [CACACA_site2433]”, the “gcPBM binding intensity (ln)” value came to 10.9. Next, “AATTAACAAAAACACACACACACACCGACAAAAAAA [CACACA_site4444]”: 10.9; “TTTTAATTAAGACACACACACACATATAAATATGTA [CACACA_site7144]”: 11. With “ATTAAATCCGCACGCACACACACATATTAATAAAAA [CACACA_site3992]” the figure was 11.1; with “TATATATGTATCAAGTGTACAGTTTTAAAAAAAAAA [XGTACX_site6011]”, 9.67.
